Consider 95 compounds from PubChem BioAssay AID463173 (ICCB-Longwood Screening Facility, Harvard Medical School, 2010).

Screen size: about 52,000 compounds; about 4,300 (8.3%) were called active. What follows is part of a selection rich in actives, with near analogues and random picks from the rest. Unmarked numbers belong to inactive results. No stated cut-off is given here; in the data, active means survival mostly below about 52% (no sharp cut-off); inactive means mostly above about 56%.

The assay deals with DeltatarO mutant. Kind of assay: growth inhibition of S. aureus wild type versus tarO mutant, primary screen, teichoic acid synthesis inhibitors, RN4220, OD600 (AID 463173). The settings on record: OD600, 18 h, stronger effect = lower value, screened at 18.75 µg/mL (by protocol).
With `O=C(Nc1ccc(Cl)c(-c2nc3cc(Cl)ccc3o2)c1)c1cc([N+](=O)[O-])ccc1N1CCOCC1`, the survival is 111%.
Under `Cc1c2cnn(-c3ccccc3)c(=O)c2c(C)n1CCCC(=O)Nc1ccc(F)cc1F` stands 72%; under `O=C(NCCO)C(=O)Nc1c2c(nn1-c1ccc(F)cc1)CSC2`, 82%.
Regarding `Brc1ccc(-c2nc(N3CCN(c4ccccc4)CC3)c3ccccc3n2)cc1`, the survival was 117%.
Under `Cc1cc(SCC(=O)Nc2nsc(-c3ccc(C(C)(C)C)cc3)n2)nc2ccccc12` stands 13% (active); under `Cc1cc(Nc2cccc(Cl)c2C)n2nc(Cc3ccccc3)nc2n1`, 49% (active).
In the case of `COc1ccc(CNC(=O)c2cnn(-c3ccc(F)cc3)c2-n2cccc2)cc1`, the survival is 89%.
Consider `CCOc1ccc(-c2nc(CSCC(=O)NCc3ccc(Cl)cc3)c(C)o2)cc1`, for which the survival is 95%.
Then `O=C(O)c1cc2nc3c(c(C(F)(F)F)n2n1)CCC3`, with 89%.
As to `COc1ccc(C(=O)Nc2ccccc2-c2nc(-c3ccc(OC)cc3)no2)cc1`, the survival is 48%.
Then `CCN(CC)S(=O)(=O)c1ccc2c(c1)N(CC(=O)N1CCN(c3cccc(C(F)(F)F)c3)CC1)C(=O)CO2`, with 68%.
For the compound `Cc1ccc(C)c(Nc2ncnc3onc(C)c23)c1`, the survival is 81%.
Then `O=C1OC(C(=O)Nc2cc(C(F)(F)F)ccc2Cl)Cc2ccccc21` (stereo not given), with 56% (active); and `CCCCC(=O)Oc1ccc2oc(-c3ccc(OC)cc3)cc(=O)c2c1`, with 30% (active); and `Cc1cc2ncn(CCC(=O)NC(C)(C)C)c2cc1C`, with 95%.
Then `Cc1cn2c(=O)cc(COc3ccc(NC(=O)c4cccc(F)c4)cc3)nc2s1`, with 125%.
Take `COc1ccccc1CNC(=O)Cn1c(=O)ccc2cc(S(=O)(=O)N3CCCC3)ccc21`: the survival is 69%.
For `CC1=C(c2ccc(C)cc2)S(=O)(=O)N(Cc2ccc(C(=O)NCc3ccccc3)cc2)C1=O`, the survival is 81%.
Then `Cc1cccc(C(=O)NCCc2nc3ccccc3n2Cc2ccc(Cl)cc2)c1`, with 79%.
Under `CCOc1ccc(Br)cc1C1NC(=O)c2c(sc3c2CCN(C)C3)N1` (stereo not given) stands 60%; under `CCCCN(C)CCNC(=O)c1c2c(nc3ccccc13)C(=O)N(C1CCCCC1)C2`, 102%.
As to `COc1cc(OC)cc(C(=O)Nc2ccc3oc(-c4ccccc4C)nc3c2)c1`, the survival is 34% (active).
Then `Cn1cc(-c2nnc(-c3ccccc3)o2)c2ccccc21`, with 94%.
For `CCOc1ccccc1NC(=O)c1c(NCc2ccc(C)o2)sc2c1CCCCC2`, the survival is 95%.
`Cc1cc(Nc2cccc(C(F)(F)F)c2)nc2ccc(NC(=O)Cc3ccc(Cl)cc3)cc12`: the survival was 101%.
Then `O=C(NCc1ccccc1Cl)c1ccc(Nc2nc3ccccc3n3nnnc23)cc1`, with 84%; and `COc1ccccc1OC(C)C(=O)N1CCC(c2nc3ccccc3s2)CC1` (stereo not given), with 2% (active).
As for `Cc1cc(C)c(NC(=O)CSc2nc(=O)n(Cc3cccnc3)c3c2CCC3)c(C)c1`, the survival is 104%.
Consider `CC(=O)c1ccc(NC(=O)COc2ccccc2-c2nc(-c3ccccc3)no2)cc1`, for which the survival was 48%.
Then `NC(=O)CSc1nc(-c2ccccc2)nc2c1CCCC2`, with 88%.
Under `COCCn1c(CCC(=O)Nc2ccc(C)c(Cl)c2)nc2cccnc21` stands 84%; under `Oc1ccc(Nc2nc(-c3ccc(Cl)cc3)nc3ccccc23)cc1`, 3% (active); under `CCOc1ccc(CN2CCc3nc(N4CCN(c5ccccn5)CC4)ncc3C2)cc1OC`, 120%.
Then `Cc1cccc(C(=O)NCc2nnc(SCC(=O)Nc3ccccc3F)n2-c2ccccc2)c1`, with 72%.
Consider `CCn1cc2nc(SCc3c(F)cccc3Cl)n(CCc3ccccc3)c(=O)c2n1`, for which the survival was 52% (active).
For `Cc1cc(F)ccc1NC(=O)CCSc1nc(-c2ccco2)cc(C(F)(F)F)n1`, the survival is 45%.
Under `Cc1ccc(N2CCN(c3nc4ccccc4c4nnc(C)n34)CC2)c(C)c1` stands 101%; under `O=C(COc1ccccc1[N+](=O)[O-])Nc1ccc(-c2nc3ccccc3s2)cc1`, 63%; under `COc1cccc(NC(=O)/C(C#N)=C\c2cn(Cc3ccc(C)cc3)c3ccccc23)c1`, 90%.
Under `Cc1ccc(NC(=O)CCCn2c(=O)c3cccn3c3ccccc32)cc1Cl` stands 68%; under `O=S(=O)(Nc1ccc2nc(-c3ccc(F)cc3)oc2c1)c1ccccc1`, 32% (active); under `CCOC(=O)c1c(NC(=O)CSc2cn(CCNC(=O)c3c(F)cccc3F)c3ccccc23)sc2c1CCC2`, 93%.
With `COC(=O)c1ccc(Cn2c(SCC(=O)N(C)c3ccccc3)nc3ccccc32)cc1`, the survival was 60%.
Regarding `CSc1ccc(CNC(=O)c2cc3cc(S(=O)(=O)N4CCCCC4)ccc3n2C)cc1`, the survival is 95%.
Turning to `Cc1cccc(C)c1NC(=O)C(NS(=O)(=O)c1cccs1)c1ccccc1` (stereo not given), the survival is 56%.
For the compound `CCOc1ccccc1C(=O)Nc1ccc(S(=O)(=O)Nc2ncccn2)cc1`, the survival is 76%.
Then `O=C(NCc1cccnc1)C(=O)NCC(c1cccnc1)N1CCN(c2ccc(F)cc2)CC1` (stereo not given), with 70%.
Under `O=C(Cn1nc(-c2ccccc2)c2c(c1=O)CCCC2)Nc1ccc(F)c(Cl)c1` stands 23% (active).
For `CCOc1ccc(NS(=O)(=O)c2ccc3[nH]cc(C(=O)NCc4ccccc4)c(=O)c3c2)cc1`, the survival was 79%.
`COc1cccc(CNC(=O)CCc2c(C)c3cc4c(C)coc4c(C)c3oc2=O)c1`: the survival was 55%.
Under `Cc1ccc(NC(=O)c2ccc(=O)n(CC(=O)Nc3cccc(C)c3)n2)cc1` stands 72%; under `COc1ccc(NC(=O)NCC2CCN(Cc3ccccc3F)CC2)c(OC)c1`, 96%; under `Cc1cc(C)nc(Nc2nc3ccccc3c(=O)[nH]2)n1`, 74% (active).
Under `CCc1ccc(NC(=O)CC2C(=O)N(c3cccc(C)c3)C(=O)N2Cc2ccco2)cc1` (stereo not given) stands 118%; under `Cc1ccc(Nc2c(-c3c[nH]c4ccccc34)nc3cc(C)ccn23)cc1`, 80% (active).
Turning to `COc1cc(CNC(=O)c2sc3ncccc3c2-n2cccc2)cc(OC)c1OC`, the survival was 118%.
Take `O=C1CC(c2cccc(O)c2)c2c(nc(SCc3ccccc3F)[nH]c2=O)N1` (stereo not given): the survival is 106%.
Then `COc1cccc(C2C(C(=O)Nc3ccc(C)cc3C)=C(C)Nc3c(C(=O)Nc4cccc(C)c4)cnn32)c1OC` (stereo not given), with 94%.
Then `CCOc1ccc(-n2ccn3c(CC(C)CC(=O)O)nnc3c2=O)cc1` (stereo not given), with 182%.
Regarding `CCc1ccccc1NC(=O)C1CCC(CNS(=O)(=O)c2ccc3c(c2)CC(C)N3C(C)=O)CC1` (stereo not given), the survival was 91%.
Then `CC1(c2ccc(Cl)cc2)CC(C)(C)N(C(=O)c2cccc(F)c2)c2ccccc21` (stereo not given), with 11% (active); and `COc1ccccc1N1CCN(S(=O)(=O)c2ccc(F)c(C(=O)Nc3ccc(C)c(F)c3)c2)CC1`, with 93%.
Under `O=C(O)C1CSC2c3ccccc3C(=O)N12` (stereo not given) stands 103%.
For `Cc1ccc(C(=O)O)cc1Nc1nc2ccccc2n2nnnc12`, the survival is 82%.
Under `CCc1cccc(NC(=O)CC2Oc3ccc(C)cc3NC2=O)c1` (stereo not given) stands 79%; under `Cc1ccccc1NCc1nc2ccccc2n1CCOc1ccccc1`, 0% (active).
Then `O=C(O)c1ccc(Nc2nc3ccccc3c3nncn23)cc1`, with 95%.
Then `Cc1ccc(CNC(=O)CN2CCN(Cc3ccc(F)cc3Cl)C2=O)cc1`, with 79%; and `CCN1c2ccccc2-c2nc(SCC(=O)NCc3ccc(Cl)cc3)ncc2S1(=O)=O`, with 46% (active); and `CCN1CCN(c2ncnc3c2cnn3-c2ccc(C)cc2)CC1`, with 101%.
Turning to `Cc1ccc(C)c(-n2c(CCC(=O)O)ccc2-c2ccc(Cl)cc2)c1`, the survival was 75%.
For the compound `COc1ccc(OC)c(C2CC(=O)c3c([nH]c(C(=O)OC4CCC(C)CC4)c3C)C2)c1` (stereo not given), the survival was 81%.
Then `COc1cc(Nc2ncnc3onc(-c4ccc(Cl)cc4)c23)cc(OC)c1`, with 94%; and `CCOc1ccc(-n2c(=O)c3c(C)c(C)sc3n(CC(=O)NCCc3ccccc3)c2=O)cc1`, with 84%; and `Cc1ccc(C(=O)NCCC(C)C)cc1NC(=O)c1nsc2ccccc12`, with 73%.
Turning to `CCC(C(=O)NC1CCCC1)N(C(=O)Cn1nnc(-c2cccs2)n1)c1cnc2ccccc2c1` (stereo not given), the survival was 92%.
In the case of `CCc1cccc(C)c1NC(=O)C(CC)Sc1nncn2c1cc1occc12` (stereo not given), the survival was 53% (active).
Under `CC(C)NC(=O)C1CCC(Cn2c(=O)c3sccc3n(CC(=O)Nc3ccccc3)c2=O)CC1` (stereo not given) stands 74%; under `CCc1nn2c(=O)cc(COc3ccc(/C=C(\C#N)C(=O)Nc4ccc(F)cc4)cc3OC)nc2s1`, 106%; under `CCc1nn2c(-c3ccccc3OC)ccnc2c1-c1ccc(F)cc1`, 2% (active).
Then `CCc1nnc(NC(=O)c2nc(SCc3ccccc3F)ncc2Cl)s1`, with 31% (active); and `O=C(O)CC(NC(=O)Cc1ccccc1)c1ccccc1` (stereo not given), with 99%.
Then `CN(c1ccccc1)S(=O)(=O)c1nnc(NC(=O)c2cccs2)s1`, with 43%.
For the compound `Cc1ccc(C2=Nc3ccccc3N=C(c3ccc(F)cc3)C2)c(O)c1`, the survival was 60%.
Then `Cc1cccc(-n2cnc3cc(C(=O)NC4CCCCCC4)ccc32)c1`, with 106%.
For the compound `CN(C)c1ccc(CNC(=O)CCn2c(=O)c3cccn3c3ccc(F)cc32)cc1`, the survival was 57%.
Consider `COc1cccc(-n2c(-c3cccc(F)c3)nc3c(cnn3-c3ccc(C)cc3)c2=O)c1`, for which the survival was 76%.
For `O=c1c2nncn2ccn1-c1ccc(F)c(F)c1`, the survival was 90%.
Under `COc1ccc(OC)c(NC(=O)c2ccccc2)c1` stands 105%.
Under `O=S(=O)(NCc1ccco1)c1cccc(S(=O)(=O)N2CCCCC2)c1` stands 90%.
Then `Cc1ccc(Nc2c(C(C)C)c(C)c(C#N)c3nc4ccccc4n23)cc1`, with 62%; and `COCCCn1c(SCC(=O)NCc2ccccc2)nc2c(sc3ccccc32)c1=O`, with 82%; and `CC1CCCN(Cc2c(O)ccc3c(=O)c(-c4ccccc4Cl)c(C(F)(F)F)oc23)C1` (stereo not given), with 43% (active).
Take `Cc1cc(C)cc(-n2cnc3cc(C(=O)NC4CCCCCC4)ccc32)c1`: the survival is 95%.
Under `CCOCN(C(=O)Cn1c(C(C)O)nc2ccccc21)c1c(C)cccc1CC` (stereo not given) stands 83%.
